Records with an inconclusive call do not appear. Entries that show only a call come without a potency. Active and inactive are the calls of the source. Calls come from the whole dose curve; as a rule, active = well fitted inhibition curve with a large enough effect; inconclusive = small, poorly fitted or top-dose-only effect; inactive = no such curve, though single readings can be large or run the other way.

For this experiment, the target named is Papain (Carica papaya) (UniProt P00784). The experiment can be described thus: Primary qHTS assay for inhibitors of the protease papain (AID 1645873).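 Note: papain turnover of Z-FR-AMC read as the AMC fluorescence gain over 10 min.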 The settings on record: papain Z-FR-AMC cleavage, AMC fluorescence; series mostly up to 49.8 µM. Background: qHTS replaces the single test concentration by a dilution series.
Papain (Carica papaya), sequence (P00784 whole entry, looked up): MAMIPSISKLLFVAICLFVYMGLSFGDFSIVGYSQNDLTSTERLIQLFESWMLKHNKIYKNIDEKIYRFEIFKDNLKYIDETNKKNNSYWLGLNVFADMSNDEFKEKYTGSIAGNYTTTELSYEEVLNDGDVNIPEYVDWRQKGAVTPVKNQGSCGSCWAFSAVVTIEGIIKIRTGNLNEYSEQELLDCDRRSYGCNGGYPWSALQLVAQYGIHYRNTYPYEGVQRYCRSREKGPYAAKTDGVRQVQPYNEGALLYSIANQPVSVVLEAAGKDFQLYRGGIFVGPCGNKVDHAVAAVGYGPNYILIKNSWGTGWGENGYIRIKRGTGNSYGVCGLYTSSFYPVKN
As for `CN1C2CCC1CC(OC(=O)c1cc(Cl)cc(Cl)c1)C2` (stereo not given), the Potency entry was “inactive”.
The result for `NCCc1c[nH]c2ccccc12` reads “inactive”; that for `O=C(O)[C@@H]1CCN1`, “inactive”; that for `O=C(O)CC[N+](=O)[O-]`, “inactive”.
Turning to `C[C@]12CCC3C(CC[C@H]4C[C@H](O)CC[C@]34C)C1CC[C@@H]2C(=O)CO` (stereo not given in full), the Potency entry is “inactive”.
For the compound `NC1CCc2cc(O)c(O)cc2C1` (stereo not given), the Potency entry is “inactive”.
The result for `NC1CC1c1ccccc1` (stereo not given) reads “inactive”; that for `CCCCc1ccc(C(=O)O)nc1`, “inactive”.
The result for `C[C@@H]1O[C@H](C[N+](C)(C)C)C[C@H]1O` reads “inactive”; that for `CS(=N)(=O)CC[C@H](N)C(=O)O` (stereo not given in full), “inactive”; that for `CC(=O)NCCc1c[nH]c2ccccc12`, “inactive”.
The result for `CC1=NN=C(c2ccc(N)cc2)c2cc3c(cc2C1)OCO3` reads “inactive”; that for `S=C(NC1CCCCC1)N1CCC(c2cnc[nH]2)CC1`, “inactive”; that for `O=C(O)Cc1cnc[nH]1`, “inactive”.
Regarding `Cn1cnc(CCN)c1`, the Potency result was “inactive”.
In the case of `CCCN(CCC)C1CCc2ccc(O)cc2C1` (stereo not given), the Potency entry was “inactive”.
The result for `NCCc1c[nH]c2ccc(O)cc12` reads “inactive”; that for `c1ccc2sc(C3(N4CCCCC4)CCCCC3)cc2c1`, “inactive”; that for `C[N+]1(C)C2CCC1CC(OC(=O)C(CO)c1ccccc1)C2` (stereo not given), “inactive”.
Turning to `C=CCN1CC[C@]23CCCCC2[C@H]1Cc1ccc(O)cc13` (stereo not given in full), the Potency result was “inactive”.
With `CNCCc1ccc(O)c(O)c1` the entry was “inactive”; with `c1ccc(CCCN2CCN(CCOC(c3ccccc3)c3ccccc3)CC2)cc1`, “inactive”; with `CN[C@@H]1C[C@@H](c2ccc(Cl)c(Cl)c2)c2ccccc21`, “inactive”.
For the compound `C[C@@H](N)Cc1cnc[nH]1`, the Potency result was “inactive”.
The result for `COc1cc(C(O)CN)ccc1O` (stereo not given) reads “inactive”.

Source of the values: PubChem BioAssay (NCATS).
